Experimental data reported in PubChem BioAssay (NCI).
The panel holds about 83,000 compounds, 20% with a hit somewhere; the sample as a whole holds those more often.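 Activity criterion: percent growth below 10, measured after cells in 96-well plates were exposed to a single compound concentration for 48 hours.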 Activity calls are given as the source filed them.

Assays:
Test in all cases: NCI-60 one-dose screen, 48 h (100 = growth as untreated, 0 = no growth, -100 = all killed)
Settings in all cases: 10 µM unless noted
[1] = test system: SR leukemia
[2] = test system: RPMI-8226 leukemia
[3] = test system: OVCAR-8 ovarian
[4] = test system: OVCAR-5 ovarian
[5] = test system: OVCAR-4 ovarian
[6] = test system: SK-OV-3 ovarian
[7] = test system: OVCAR-3 ovarian
[8] = test system: NCI/ADR-RES ovarian
[9] = test system: IGROV1 ovarian
[10] = test system: HS 578T breast

Measured: growth

COc1cccc(/C=C/c2c(C(=O)O)cccc2[N+](=O)[O-])c1OC
inactive: [1] 103% | [2] 107% | [3] 110% | [4] 103% | [5] 113% | [6] 88.2% | [7] 102% | [8] 109%

CCCCCCCC/C=C\CCCCCCCCOc1ccccc1CCOP(=O)(O)OCC[N+](C)(C)C
active: [2] -0.933% | [9] 9.7%
inactive: [1] 42.4% | [3] 60.3% | [4] 85.1% | [5] 80.3% | [7] 56.4% | [10] 88% | [8] 98.4%

C=C1C(=O)O[C@H]2[C@H]1CC/C(COC(=O)NCc1cc(OC)cc(OC)c1)=C\CC[C@@]1(C)O[C@@H]21
active: [1] 3.61% | [2] 5.14% | [3] -9.79% | [5] 9.29% | [7] -76.8%
inactive: [4] 18.1% | [6] 81.7% | [10] 37.1% | [8] 63.4%

Cc1oc2nc[nH]c(=O)c2c1C(=O)/C=C/c1ccc(Cl)cc1Cl
inactive: [1] 33% | [2] 28.4% | [3] 45.4% | [4] 134% | [5] 68.6% | [9] 89.2% | [7] 48.6% | [8] 43%

O=C(CCCn1c2c(sc3ccccc32)c(=O)n2nnc(-c3ccccc3)c12)NCCc1cnc[nH]1
active: [2] -4.25% | [3] -50.6% | [4] -82.1% | [5] -92.5% | [6] 5.51% | [7] -49.7%
inactive: [1] 55.2% | [10] 23.4% | [8] 21.2%

CCN1C(=O)N(CC)C2C1NN=c1s/c(=C3\C(=O)N(C4CCCC4)c4ccccc43)c(=O)n12 (configuration not stated)
inactive: [3] 23% | [4] 49.7% | [5] 46.1% | [9] 31.9%
active: [1] 0.0502% | [2] -0.279% | [7] -35.3% | [10] -7.85% | [8] -22.8%

COc1ccc(C(=O)c2cc(OC)c(OC)c(OC)c2)cc1/C=C/C(=O)c1ccc2c(c1)OCO2
inactive: [3] 19.4% | [6] 36.6% | [9] 16.9% | [10] 54%
active: [1] -10.3% | [2] -3.8% | [4] -16.7% | [7] 1.03% | [8] 5.77%

Cc1oc2ncnc(Nc3ccccc3)c2c1C(=O)NCCO
inactive: [1] 52.2% | [2] 94.8% | [3] 113% | [4] 93.2% | [5] 103% | [6] 100% | [7] 102% | [10] 90.5% | [8] 102%

CCCCCCCCCCCCCCCCCCOc1cccc(CCOP(=O)(O)OCC[N+](C)(C)C)c1
inactive: [1] 58.6% | [2] 86.9% | [3] 95% | [4] 101% | [5] 91.4% | [9] 39% | [7] 86.9% | [10] 93.1% | [8] 94.1%

O=C(Nc1ccc(OCc2nnc(-c3ccc(Cl)cc3)o2)c(F)c1)Nc1ccc(Cl)c(Cl)c1
inactive: [1] 21.4% | [2] 57% | [3] 60.2% | [4] 66.6% | [6] 60.6% | [9] 66.5% | [7] 25.9% | [10] 32% | [8] 65.2%

COc1ccc(C(=O)c2cc(OC)c(OC)c(OC)c2)cc1/C=C/C(=O)c1ccc(OC)c(OC)c1
inactive: [3] 26.1% | [6] 38.4% | [9] 29.7% | [10] 31.5% | [8] 19%
active: [1] 3.96% | [2] 8.82% | [4] 0.936% | [7] -22.1%

O=c1oc2cc(OS(=O)(=O)c3ccccc3)c(Cl)cc2c2c1CCCCCC2
inactive: [1] 63.4% | [2] 75.2% | [3] 89.2% | [4] 90.1% | [6] 106% | [9] 84.3% | [7] 91.3% | [10] 88.6% | [8] 67.4%

COc1ccc(C2CC(=O)Nc3c2c(C)nn3-c2nc3ccccc3[nH]2)cc1OC (configuration not stated)
inactive: [1] 32.8% | [2] 85.4% | [3] 62% | [4] 111% | [5] 62% | [6] 17.7% | [7] 83.2% | [8] 77.7%

CCCCOc1nc2c(C)cccc2cc1C1CNC(=O)c2ccccc2N1 (configuration not stated)
inactive: [1] 18.1% | [2] 57.5% | [3] 81.2% | [4] 112% | [5] 71.7% | [6] 69.2% | [7] 20% | [10] 69.7% | [8] 51.3%

CC(=O)/C=C/c1cc2cc(Cl)ccc2[nH]c1=O
active: [1] 5.65%
inactive: [2] 54.5% | [3] 92.2% | [4] 95.3% | [5] 90.5% | [6] 88.7% | [7] 84.7% | [10] 89.7% | [8] 100%

COc1cc2oc(-c3cccc(NC(=O)Nc4ccc5c(c4)OCO5)c3)cc(=O)c2c(OC)c1OC
active: [2] -1.59%
inactive: [1] 33.3% | [3] 44.3% | [4] 118% | [5] 69.1% | [9] 62.5% | [7] 56% | [10] 59.4% | [8] 57.6%

COc1ccc(/C=c2\sc3n(c2=O)C2C(NN=3)N(C)C(=O)N2C)cc1 (configuration not stated)
active: [1] -10.6% | [7] -3.86% | [10] 8.08%
inactive: [2] 20.3% | [3] 35% | [4] 54.9% | [5] 51.2% | [9] 40% | [8] 10.4%

CCCCn1c(=O)c(C2CNC(=O)c3ccccc3N2)cc2ccccc21 (configuration not stated)
inactive: [1] 102% | [2] 109% | [3] 114% | [4] 96.3% | [5] 103% | [6] 97.2% | [7] 99.7% | [10] 94.6% | [8] 100%

C=C1C(=O)O[C@H]2[C@H]1CC/C(COC(=O)NCCc1ccc(OC)cc1)=C\CC[C@@]1(C)O[C@@H]21
inactive: [2] 17.5% | [4] 30.9% | [5] 17.4% | [6] 89.3% | [10] 46% | [8] 78.9%
active: [1] -4.05% | [3] 2.7% | [7] -29.6%

C=C1C(=O)O[C@H]2[C@H](O)[C@@H](C)CCC/C(C)=C/CC[C@@]3(C)O[C@@H]3C[C@@H]12
inactive: [1] 94.3% | [2] 99.8% | [3] 88.7% | [4] 95.8% | [5] 103% | [6] 96.8% | [7] 72.6% | [10] 98.4% | [8] 97.6%
